Structures can show the parent of a compound that is named as a salt.
Key:
Conditions in all cases: incubation time: 27 h, anaerobic, 37 °C;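 for the amine columns active = adjusted P below 0.05 in both replicates with a change the same way and a mean fold change under 0.8 or over 1.25; inactive = the rest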
[1] = tested on: Clostridium sporogenes DSM 1664; test: growth (OD595) fold change vs plate DMSO controls (fold change (ratio)); higher = more growth
Procedure, shortened: (§1)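 Growth is calculated as fold change against the median of the DMSO control wells on each plate. Readings at 595 nm from anaerobic mGAM cultures (96-well, 27 h, 37 °C) were blank-subtracted, background-corrected with 20 µM compound solutions in water, and converted to OD by a calibration factor of 5. Fold changes above 1.5 were recorded as NA, and results are means of 2 biological replicates.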

[2] = tested on: Escherichia coli IAI1; test: as above
Procedure, shortened: as §1

[3] = tested on: Klebsiella aerogenes DSM 30053; test: as above
Procedure, shortened: as §1

[4] = tested on: Ruminococcus gnavus DSM 108212; test: as above
Procedure, shortened: as §1

[5] = tested on: Klebsiella aerogenes DSM 30053; test: fold change of Histamine concentration vs plate DMSO controls (fold change (ratio)); higher = more amine produced, active = hit call of the paper (significant change in both replicates, either direction)
Procedure, shortened: (§2)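 Amines were quantified by LC–triple-quadrupole MS in dynamic MRM mode against external calibration curves, with drift correction within each batch. The samples were whole anaerobic mGAM cultures of four gut bacterial strains, grown for 27 h at 37 °C in 80 µL wells and extracted with cold acetonitrile/methanol with 0.1% formic acid, then centrifuged. Values are reported as fold change over DMSO controls on the same plate. The mean of 2 biological replicates is given.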

[6] = tested on: Clostridium sporogenes DSM 1664; test: fold change of Tryptamine concentration vs plate DMSO controls (fold change (ratio)); higher = more amine produced, active = hit call of the paper (significant change in both replicates, either direction)
Procedure, shortened: as §2

[7] = tested on: Ruminococcus gnavus DSM 108212; test: as above
Procedure, shortened: as §2

[8] = tested on: Escherichia coli IAI1; test: fold change of Putrescine concentration vs plate DMSO controls (fold change (ratio)); higher = more amine produced, active = hit call of the paper (significant change in both replicates, either direction)
Procedure, shortened: as §2

[9] = tested on: Klebsiella aerogenes DSM 30053; test: as above
Procedure, shortened: as §2

[10] = tested on: Escherichia coli IAI1; test: fold change of Cadaverine concentration vs plate DMSO controls (fold change (ratio)); higher = more amine produced, active = hit call of the paper (significant change in both replicates, either direction)
Procedure, shortened: as §2

[11] = tested on: Klebsiella aerogenes DSM 30053; test: as above
Procedure, shortened: as §2

[12] = tested on: Ruminococcus gnavus DSM 108212; test: fold change of 2-Phenylethylamine concentration vs plate DMSO controls (fold change (ratio)); higher = more amine produced, active = hit call of the paper (significant change in both replicates, either direction)
Procedure, shortened: as §2

Structure (SMILES) | growth [1] | growth [2] | growth [3] | growth [4] | fold change of Histamine concentration [5] | fold change of Tryptamine concentration [6] | fold change of Tryptamine concentration [7] | fold change of Putrescine concentration [8] | fold change of Putrescine concentration [9] | fold change of Cadaverine concentration [10] | fold change of Cadaverine concentration [11] | fold change of 2-Phenylethylamine concentration [12]
CCn1cc(C(=O)O)c(=O)c2ccc(C)nc21 [Nalidixic acid sodium salt] (20 µM) | 1.09 | 0.265 | 0.814 | 1.13 | 1.43 (inactive) | 0.991 (inactive) | 1.02 (inactive) | 0.671 (inactive) | 1.05 (inactive) | 1.69 (inactive) | 0.966 (inactive) | 1.07 (inactive)
CC(=O)NCCCS(=O)(=O)O [Acamprosate calcium] (20 µM) | 1.08 | 0.999 | 0.963 | 0.795 | 1.02 (inactive) | 1.02 (inactive) | 0.996 (inactive) | 0.995 (inactive) | 1.02 (inactive) | 0.983 (inactive) | 1 (inactive) | 0.996 (inactive)
CCN[C@H]1C[C@H](C)S(=O)(=O)c2sc(S(N)(=O)=O)cc21 [Dorzolamide hydrochloride] (20 µM) | 1.23 | 1.05 | 1.02 | 1.15 | 0.991 (inactive) | 0.996 (inactive) | 0.977 (inactive) | 1.06 (inactive) | 0.977 (inactive) | 0.965 (inactive) | 0.993 (inactive) | 0.992 (inactive)
OC[C@@H](O)[C@@H](O)[C@H](O)[C@H](O)CO [Mannitol] (50 µM) | 1.02 | 0.924 | 0.982 | 0.983 | 1.04 (inactive) | 1.01 (inactive) | 0.975 (inactive) | 0.919 (inactive) | 0.996 (inactive) | 1.11 (inactive) | 0.992 (inactive) | 0.976 (inactive)
CCc1cc(C(N)=S)ccn1 [Ethionamide] (20 µM) | 1.09 | 1.05 | 1.03 | 0.995 | 0.962 (inactive) | 1 (inactive) | 1.02 (inactive) | 1.05 (inactive) | 1 (inactive) | 1 (inactive) | 1.02 (inactive) | 1.01 (inactive)
O=C1c2ccccc2S(=O)(=O)N1CCCCN1CCN(c2ncccn2)CC1 [Ipsapirone] (20 µM) | 1 | 0.977 | 0.973 | 0.939 | 0.94 (inactive) | 1.04 (inactive) | 0.997 (inactive) | 0.992 (inactive) | 0.997 (inactive) | 1.02 (inactive) | 1 (inactive) | 1.01 (inactive)
CC(C)(C)NC[C@H](O)COc1nsnc1N1CCOCC1 [Timolol maleate salt] (20 µM) | 1 | 1.03 | 1.02 | 1.01 | 1.04 (inactive) | 1.03 (inactive) | 0.991 (inactive) | 1.12 (inactive) | 1.01 (inactive) | 1.02 (inactive) | 1 (inactive) | 0.997 (inactive)
CC(C)NC[C@@H](O)COc1cccc2ccccc12 [(R) Propranolol hydrochloride] (20 µM) | 1.08 | 0.856 | 0.86 | 0.617 | 1.01 (inactive) | 1.04 (inactive) | 0.95 (inactive) | 0.979 (inactive) | 0.993 (inactive) | 1.01 (inactive) | 0.987 (inactive) | 0.945 (inactive)
CN1CC(O)c2cc(N=NC(N)=O)c(O)cc21 (stereo not drawn) [Carbazochrome] (20 µM) | 0.927 | 1.01 | 0.984 | 0.959 | 1.07 (inactive) | 1.1 (inactive) | 1.15 (inactive) | 1.05 (inactive) | 1.01 (inactive) | 0.914 (inactive) | 1.07 (inactive) | 1.34 (inactive)
Cc1ccsc1/C=C/C1=NCCCN1C [Morantel tartrate] (20 µM) | 1.2 | 1.07 | 1.08 | 1.08 | 0.92 (inactive) | 0.936 (inactive) | 0.918 (inactive) | 1.01 (inactive) | 1 (inactive) | 1.03 (inactive) | 1.01 (inactive) | 0.957 (inactive)
Cn1c([N+](=O)[O-])cnc1COC(N)=O [Ronidazole] (20 µM) | 0.00699 | 1.05 | 0.963 | 0.0625 | 0.617 (active) | 0.0193 (active) | 0.0355 (active) | 0.99 (inactive) | 0.97 (inactive) | 1.17 (inactive) | 1.03 (inactive) | 0.0387 (active)
NC(=O)c1cccnc1 [Nicotinamide] (20 µM) | 0.909 | 0.979 | 0.964 | 0.672 | 0.994 (inactive) | 0.971 (inactive) | 0.993 (inactive) | 1.02 (inactive) | 0.896 (inactive) | 1 (inactive) | 1.1 (inactive) | 0.953 (inactive)
CC(C)(C)NCC(O)c1ccc(O)c(CO)c1 (stereo not drawn) [Salbutamol] (20 µM) | 1.05 | 0.99 | 1.03 | 0.843 | 1.08 (inactive) | 0.999 (inactive) | 1.03 (inactive) | 1.04 (inactive) | 1.02 (inactive) | 1 (inactive) | 0.998 (inactive) | 1.03 (inactive)
COc1cc2nc(N(C)CCCNC(=O)C3CCCO3)nc(N)c2cc1OC (stereo not drawn) [Alfuzosin hydrochloride] (20 µM) | 0.976 | 1.01 | 1.01 | 1.31 | 0.953 (inactive) | 1 (inactive) | 1.04 (inactive) | 0.976 (inactive) | 0.99 (inactive) | 1.01 (inactive) | 1.04 (inactive) | 1.04 (inactive)
Cc1cccn2c(=O)c(-c3nnn[nH]3)cnc12 [Pemirolast potassium] (20 µM) | 0.934 | 0.984 | 0.975 | 0.807 | 1.03 (inactive) | 1.02 (inactive) | 1.01 (inactive) | 0.994 (inactive) | 1.01 (inactive) | 0.992 (inactive) | 1 (inactive) | 1.04 (inactive)
CC1(C)OC(=O)NC1=O [Dimethadione] (20 µM) | 0.999 | 0.98 | 0.949 | 1.02 | 0.952 (inactive) | 1.03 (inactive) | 0.747 (inactive) | 1.02 (inactive) | 1 (inactive) | 1.01 (inactive) | 0.992 (inactive) | 0.853 (inactive)
O=C(NC(Cc1cc(=O)[nH]c2ccccc12)C(=O)O)c1ccc(Cl)cc1 (stereo not drawn) [Rebamipide] (20 µM) | 0.925 | 1.01 | 0.964 | 0.957 | 0.934 (inactive) | 1.06 (inactive) | 1.28 (active) | 1.07 (inactive) | 0.965 (inactive) | 0.957 (inactive) | 1 (inactive) | 1.52 (active)
COc1cc2nc(N3CCN(C(=O)C4CCCO4)CC3)nc(N)c2cc1OC (stereo not drawn) [Terazosin hydrochloride] (20 µM) | 1.07 | 1.02 | 1 | 0.977 | 1.08 (inactive) | 1.03 (inactive) | 0.952 (inactive) | 0.936 (inactive) | 1.03 (inactive) | 1 (inactive) | 1.01 (inactive) | 0.948 (inactive)
O=[N+]([O-])c1ccc2c(c1)Cc1ccccc1-2 [2-Nitrofluorene] (20 µM) | 0.873 | 0.978 | 0.973 | 0.994 | 0.997 (inactive) | 1 (inactive) | 1.04 (inactive) | 0.97 (inactive) | 1 (inactive) | 1.04 (inactive) | 0.995 (inactive) | 1.02 (inactive)
CCN(CCCc1ccccc1)CCCc1ccccc1 [Alverine citrate salt] (20 µM) | 0.998 | 1.01 | 1.11 | 0.708 | 0.972 (inactive) | 1.03 (inactive) | 0.74 (active) | 0.895 (inactive) | 1.02 (inactive) | 1.29 (active) | 1.02 (inactive) | 0.782 (inactive)
Nc1nc(=O)c2nc(CNc3ccc(C(=O)N[C@@H](CCC(=O)O)C(=O)O)cc3)cnc2[nH]1 [Folic acid] (20 µM) | 0.939 | 1.08 | 0.988 | 0.783 | 0.93 (inactive) | 1.04 (inactive) | 0.955 (inactive) | 1.05 (inactive) | 0.997 (inactive) | 0.98 (inactive) | 1.01 (inactive) | 0.928 (inactive)
CC(=O)N(CC(O)CN(C(C)=O)c1c(I)c(C(=O)NCC(O)CO)c(I)c(C(=O)NCC(O)CO)c1I)c1c(I)c(C(=O)NCC(O)CO)c(I)c(C(=O)NCC(O)CO)c1I (stereo not drawn) [Iodixanol] (20 µM) | 0.85 | 0.989 | 1.03 | 1.01 | 0.962 (inactive) | 1.02 (inactive) | 0.886 (inactive) | 1.04 (inactive) | 1 (inactive) | 0.988 (inactive) | 0.991 (inactive) | 0.815 (inactive)
CN(C)CCOC(c1ccc(Cl)cc1)c1ccccn1 (stereo not drawn) [Carbinoxamine maleate salt] (20 µM) | 1.2 | 1.01 | 0.985 | 0.88 | 1.04 (inactive) | 0.981 (inactive) | 1.05 (inactive) | 0.966 (inactive) | 1.02 (inactive) | 0.974 (inactive) | 1 (inactive) | 1.1 (inactive)
OC[C@H]1O[C@H](O[C@H]2O[C@H](CO)[C@@H](O)[C@H](O)[C@H]2O)[C@H](O)[C@@H](O)[C@@H]1O [Trehalose] (50 µM) | 0.902 | 1.07 | 1.03 | 1.06 | 0.94 (inactive) | 1.16 (inactive) | 1.09 (inactive) | 1 (inactive) | 0.901 (inactive) | 0.831 (inactive) | 1.06 (inactive) | 1.15 (inactive)

Reference: the supplement of paper PMC12494721
